# Among all 310,000 compounds or so, about 14,000 (4.5%) showed an effect of 50% or more. The effect is printed as a negative number. The sample holds strong results, similar compounds and a random draw of the others, so the mix is not that of the screen.
# Target: human ether-à-go-go-related gene (hERG) potassium channel (human, UniProt Q12809)
# Test: primary screen, population patch clamp on CHO cells stably expressing hERG; higher = less effect of the substance
# 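Note: peak tail current of the secondary pulse compared with the same well before compound.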
# Sequence of human ether-à-go-go-related gene (hERG) potassium channel (Q12809 whole entry, looked up): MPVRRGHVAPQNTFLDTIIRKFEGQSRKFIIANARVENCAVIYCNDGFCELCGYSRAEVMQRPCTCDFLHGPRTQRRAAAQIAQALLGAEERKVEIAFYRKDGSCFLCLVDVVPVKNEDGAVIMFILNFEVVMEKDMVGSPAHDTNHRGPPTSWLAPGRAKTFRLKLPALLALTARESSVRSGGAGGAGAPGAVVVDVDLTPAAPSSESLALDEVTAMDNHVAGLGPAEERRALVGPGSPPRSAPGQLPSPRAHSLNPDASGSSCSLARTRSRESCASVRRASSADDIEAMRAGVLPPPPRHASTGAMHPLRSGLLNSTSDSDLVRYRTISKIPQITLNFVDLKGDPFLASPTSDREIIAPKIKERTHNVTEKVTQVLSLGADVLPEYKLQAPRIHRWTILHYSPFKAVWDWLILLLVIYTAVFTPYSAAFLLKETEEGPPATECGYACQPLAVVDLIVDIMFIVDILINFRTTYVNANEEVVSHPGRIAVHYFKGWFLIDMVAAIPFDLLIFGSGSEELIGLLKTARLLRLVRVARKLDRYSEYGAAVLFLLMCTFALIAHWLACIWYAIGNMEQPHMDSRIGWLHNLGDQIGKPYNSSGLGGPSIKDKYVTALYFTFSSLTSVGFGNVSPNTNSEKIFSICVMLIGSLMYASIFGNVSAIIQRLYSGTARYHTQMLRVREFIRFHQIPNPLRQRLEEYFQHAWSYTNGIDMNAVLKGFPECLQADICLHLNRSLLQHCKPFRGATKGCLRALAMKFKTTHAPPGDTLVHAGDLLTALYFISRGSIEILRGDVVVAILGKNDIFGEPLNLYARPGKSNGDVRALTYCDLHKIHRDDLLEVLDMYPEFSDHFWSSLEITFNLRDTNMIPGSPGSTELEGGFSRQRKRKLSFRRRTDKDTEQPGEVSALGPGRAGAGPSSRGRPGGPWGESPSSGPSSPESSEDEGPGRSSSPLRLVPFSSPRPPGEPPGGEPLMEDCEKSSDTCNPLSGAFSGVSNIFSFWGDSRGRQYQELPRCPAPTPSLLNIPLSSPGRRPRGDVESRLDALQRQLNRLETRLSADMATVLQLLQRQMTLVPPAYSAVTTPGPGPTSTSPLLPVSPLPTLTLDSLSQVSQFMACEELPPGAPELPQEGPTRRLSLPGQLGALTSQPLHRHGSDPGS
row,SMILES,"hERG current change (%, negative = inhibition) at 10uM [%]"
1,CCOc1ccc(NC(=O)CN(C)C(=O)c2ccc(N3CCOCC3)c([N+](=O)[O-])c2)cc1OCC,-19.1
2,O=C(C[n+]1cccc(C(=O)N/N=C/c2ccc(Br)cc2)c1)c1ccccc1,-56.5
3,CCN(CC)c1ccccc1,12.7
4,CCN(CC)c1ccc(NC(=O)c2ccccc2F)cc1,-9.39
5,O=C(CSc1nnc(-c2ccncc2)n1-c1ccc(Cl)cc1)NCc1cccs1,-15.3
6,CC(Sc1nc2cc([N+](=O)[O-])ccc2n1-c1cccc(C(F)(F)F)c1)C(=O)NC(N)=O (centres unmarked),13.6
7,CCOC(=O)Cc1csc(NC(=O)c2ccc(S(=O)(=O)N3CCCCC3)cc2)n1,-42.2
8,CCOC(=O)C1CCN(CC(=O)c2c(C)[nH]c3cc(C)ccc23)CC1,-60.5
9,CN(C)c1nc(OCCNC(=O)Nc2ccccc2)nc(N2CCCCC2)n1,0.123
10,NC(=O)c1ccc(N2CCN(S(=O)(=O)c3ccccc3)CC2)c([N+](=O)[O-])c1,-58.7
11,O=C(Nc1ccccc1)c1ccc(Br)c(S(=O)(=O)Nc2ccccn2)c1,14.5
12,COc1ccc(-n2c(C)c([N+](=O)[O-])c3ccc(O)c(CN(C)C)c32)cc1,-57.6
13,CC(=O)N(C)c1ccc(NC(=S)Nc2cccc3ccccc23)cc1,3.38
14,Cc1cc(C)c(S(=O)(=O)N2CCCOC2CNC(=O)C(=O)NCc2cccnc2)c(C)c1 (centres unmarked),8.23
15,COCCn1c(=N)c(C(=O)NCCc2ccccc2)cc2c(=O)n3cccc(C)c3nc21,-82.9
16,CC(=O)c1ccc(OCC(O)CN2CC(C)OC(C)C2)cc1.Cl (centres unmarked),8.19
17,O=C(COC(=O)c1cc([N+](=O)[O-])ccc1N1CCOCC1)Nc1ccc(Cl)cc1,-28.2
18,O=C(COc1cccc(Cl)c1)NCc1ccccc1,18.9
19,CCN(c1ccccc1)S(=O)(=O)c1cccc(C(=O)NCC(c2cccs2)N2CCOCC2)c1 (centres unmarked),-18.7
20,Cc1c(C(=O)NNC(=O)c2ccccc2O)oc2ccc(Br)cc12,8.46
21,COc1ccc(OC)c(CN2CCN(C(=O)c3cccc(S(=O)(=O)Nc4ccccc4OC)c3)CC2)c1,-38.2
22,CCc1ccc(-c2nc(CN3CCCC(C(=O)O)C3)c(C)o2)cc1 (centres unmarked),14.2

row,SMILES,"hERG current change (%, negative = inhibition) at 10uM [%]"
1,CCOC(=O)c1[nH]c(C)c(C(=O)N2CCN(c3ccccc3)CC2)c1C,-13.2
2,O=C(CSCC(=O)N1CCCc2ccccc21)Nc1nc(-c2ccccc2)cs1,12.4
3,O=C(Nc1cc(Cl)ccc1N1CCCC1)C1=NN(c2ccccc2)C(=O)CC1,-16.9
4,CC1CCCN(CCOCCOc2ccc(Cl)cc2Br)C1.O=C(O)C(=O)O (centres unmarked),-61.1
5,COc1ccccc1N1CCN(C2CCCN(C(=O)c3cccc(-c4ccco4)c3)C2)CC1 (centres unmarked),-36.1
6,Cc1nc(N2CCN(Cc3ccccc3)CC2)c(C#N)c2c1COC(C)(C)C2,-5.21
7,Cc1cc(C)n2cc(CSc3ncn[nH]3)nc2n1,0.809
8,COc1ccc(CNc2ncc(-c3ccc(Cl)cc3)n2C)c(OC)c1OC.O=C(O)C(=O)O,-47
9,Cc1ccc(N2CCN(c3ccc(NC(=O)CCC(=O)O)cc3)CC2)cc1,19.6
10,CCCCNC(=O)CN1C(=O)COc2ccc(S(=O)(=O)N3CCCCCC3)cc21,-1.25
11,CC(=O)c1ccc(NS(=O)(=O)c2ccc3c(c2)CCC(=O)N3)cc1,8.49
12,Cc1cccc(NS(=O)(=O)c2c(C(=O)N3CCCC3)c(C)n(C)c2C)c1,18.1
13,CCCCN1C(=O)C(=O)N(CC(=O)N2N=C3/C(=C/c4ccco4)CCCC3C2c2ccco2)C1=O (centres unmarked),-75
14,Oc1ccccc1C1=Nc2ncnn2C(c2ccccc2)C1 (centres unmarked),-16.6
15,COc1ccc(NCc2nnc(SCCN3CCCCC3)n2-c2ccc(C)cc2)cc1,-66.7
16,COC(=O)C(C)Oc1ccc2c(-c3cccc([N+](=O)[O-])c3)cc(=O)oc2c1 (centres unmarked),-25.8
17,OCCNc1nc(OCC(F)(F)F)nc(N2CCN(C34CC5CC(CC(C5)C3)C4)CC2)n1,-37.9
18,Cc1cccc(C(=O)NCCNC(=O)c2cccnc2)c1,18.6
19,CCCc1nn(C)c2c(=O)[nH]c(-c3ccccc3OCC)nc12,7.87
20,CCOC(=O)[C@H]1[C@H]2COc3ccc(Cl)cc3[C@@H]2N2C(=O)CN(Cc3ccc(Cl)cc3)C(=O)[C@@]12C,2.8
21,CCN(CC)CCSc1nnc(Nc2ccccc2)n1-c1ccccc1,-75.9
22,C(=C\c1ccccc1)/C=N/Nc1nc(N2CCOCC2)nc(N2CCOCC2)n1,-9.68

# — article PMC4336329 (PLoS ONE, 2015)
